ChEMBL document CHEMBL1157539, “Thousands of chemical starting points for antimalarial lead identification” (Nature, 2010)

Tested on: Plasmodium falciparum
Test: GSK_TCMDC: Inhibition of Plasmodium falciparum 3D7 in whole red blood cells, using parasite LDH activity as an index of growth. Test compounds present at 2uM
Type: functional

| SMILES | Inhibition |
| --- | --- |
| Cc1cccc2nc(-c3cccc(-c4ccc(CNCc5cnn(-c6ccccc6)n5)cc4)c3)[nH]c12.O=C(O)C(F)(F)F | 100% |
| Cn1nccc1C(=O)NCCNCc1ccc(-c2cccc(-c3nc4cc(C(F)(F)F)ccc4[nH]3)c2)cc1.O=C(O)C(F)(F)F | 100% |
| COc1cc(NC(=O)/C=C/c2cccc3cc[nH]c23)ccc1OCCN(C(C)C)C(C)C.Cl | 99% |
| CCCCc1cc(NCC)nc(Nc2ccc(OC)cc2)n1 | 85% |
| CCCN1CCN(c2cc(S(=O)(=O)Nc3ccc(C(=O)NCc4cccc(C(F)(F)F)c4)cc3)ccc2OC)CC1.O=C(O)C(F)(F)F | 92% |
| CCN(CC)CCCN(C(=O)Nc1c(Cl)cncc1Cl)c1nc(-c2ccc(F)cc2)cs1 | 100% |
| Cl.O=C(Nc1ccc(NC2=NCCN2)cc1)c1ccc(C(=O)Nc2ccc(NC3=NCCN3)cc2)cc1 | 91% |
| CN(CCCCNC(=O)c1cc2ccccc2[nH]1)C1CC2(CCN(C(=O)OC(C)(C)C)CC2)c2ccccc21 (stereo unspecified) | 86% |
| NC(=O)c1cc(-c2ccccc2)cc2c(C3CCC(NCc4ccccc4)C3)c[nH]c12 (stereo unspecified) | 95% |
| N=C(N)NCCCN(Cc1ccccc1)c1ccc(Cl)cc1.O=S(=O)(O)O | 100% |
| COc1ccc(S(=O)(=O)NC2CCN(c3ccnc4cc(Cl)ccc34)C2)cc1.O=C(O)C(F)(F)F (stereo unspecified) | 100% |
| Cl.O=C(Nc1cccc(Cl)c1Cl)N1CCc2cc3nccc(N4CCN5CCC[C@H]5C4)c3cc21 | 98% |
| O=C(c1ccc(-c2ccc(-c3nc4cc(C(F)(F)F)ccc4[nH]3)s2)cc1)N1CCCCC1CN1CCC(O)C1 (stereo unspecified) | 92% |
| Cl.O=[N+]([O-])c1cccc(-c2nc3cc(C4=NC5CCCCC5N4)ccc3[nH]2)c1 (stereo unspecified) | 100% |
| COC(=O)[C@@H](NC(=O)[C@H](CC(C)C)Nc1ccc(C#N)c2ccccc12)c1ccc(O)cc1.O=C(O)C(F)(F)F | 98% |
| COc1ccc(CN2CCC(N3CCc4cc(NC(=O)c5cc(C)on5)ccc43)C2)cc1Cl (stereo unspecified) | 94% |
| CN1CCCc2cc(NC(=O)c3cc(-c4ccc(Cl)cc4)cs3)ccc2C1.O=C(O)C(F)(F)F | 100% |
| Fc1cccc(C=NN=c2cc[nH]c3ccc(C(F)(F)F)cc23)c1 | 100% |
| Nc1nccc2ccc(-c3ccc(OCc4ccccc4)cc3)cc12.O=C(O)C(F)(F)F | 100% |
| O=C(C=Cc1ccc(Cl)c(Cl)c1)NCCCCCN1CCC(CCNC(=O)c2sc3ccccc3c2Cl)CC1 | 88% |
| CCCCCCCn1c(=N)n(CC(O)c2ccc(Cl)c(Cl)c2)c2ccccc21.Cl (stereo unspecified) | 98% |
| O=C(Nc1cccc(-c2ccc(-c3nc4ccccc4[nH]3)cc2)c1)c1csnn1 | 91% |
| CCc1ccc(CN(CCCOc2cccc(CC(=O)NCc3c[nH]cn3)c2)Cc2ccc(-n3ccnc3)cc2)cc1 | 99% |
| O=C(Nc1nc2cc(S(=O)(=O)NCc3ccc(Cl)c(Cl)c3)ccc2n1CCCN1CCCC1)c1ccc(Cl)cc1.O=C(O)C(F)(F)F | 89% |
| COc1ccc(-c2csc3ncnc(Cl)c23)cc1OC | 93% |
| O=C(Nc1ccccc1)N(Cc1cccc(-c2cccc(CNCc3ccc4c(c3)OCO4)c2)c1)C1CCN(Cc2ccccc2)CC1.O=C(O)C(F)(F)F | 100% |
